Hits are enriched below; roughly 3% of the tested compounds scored in any of these assays.
S16 viability: S16 Schwann cell cytotoxicity; Potency, µM (titrated, usually from 57.5 µM), for the others: top-dose activity change, negative = cytotoxicity, hits mostly cytotoxic; S16 Pmp22-F2sN Schwann cells viability, CellTiter-Glo, 24 h; AID 1508642; actives 0.48% (n = 43,000); also: nearly all actives have a fitted effect of over 65% in size
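Luminescence from CellTiter-Glo, read by CCD camera after a 15 min room-temperature incubation, served as the viability signal. Reporter Schwann cells (S16 Pmp22-F2sN) had been treated with pin-transferred compounds for 24 h at 37C.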
p53null 39C kill: selectivity test: cytotoxicity in p53 null cells, nonpermissive temperature; H1299 p53-null (neo) cells, 39C, ATPlite viability, 24 h; Potency, µM (highest dose often 46.1 µM), for the others: at the top dose activity, negative = cell killing, actives largely listed as cytotoxic; actives 0.97% (n = 55,000);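 also: 0% = DMSO only and -100% = full killing by 100 µM tamoxifen; nearly all actives have a fitted effect of over 50% in size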
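ATP-luminescence viability readout (ATPlite, 20 min RT) after 24 hr compound treatment at 39C of H1299-neo or H1299-p53A138V cells; titration up to 46 uM; normalized to DMSO and 100 uM tamoxifen; Hill-fit AC50.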
pS6 MEF inh: reduces mTORC1 signaling in Tsc2 and p53 null MEF cells; Tsc2-/- p53-/- MEF, phospho-rpS6 immunofluorescence/PI, 24 h; Potency, µM (highest dose often 38.3 µM), without a hit: top-dose activity change, negative = inhibition, hits mostly inhibitors; actives 0.78% (n = 44,000); AID 493208;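 also: plate controls were DMSO for no effect and rapamycin for full effect; nearly all actives have a fitted effect of over 50% in size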
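Compounds act on Tsc2-/-, p53-/- fibroblasts carrying an empty vector for 24 h before fixation and dual staining for phospho-S6 and DNA (propidium iodide). Values are percentages of cells above a rapamycin-defined pS6/PI threshold.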
PMP22 txn prim: PMP22 gene transcription modulation; actives 2% (n = 43,000); S16 Pmp22-F2sN Schwann cells (luciferase reporters placed in the Pmp22 gene), FLuc/NLuc coincidence luminescence, 24 h; Potency, µM (highest dose often 57.5 µM), without a hit: top-dose activity change, negative = inhibition, usual class: inhibitors; AID 1508649; active = clear falling dose curves in both reporters; inconclusive = both reporters move, but less clearly or upward; inactive = either reporter flat; the % is the NLuc reporter signal
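Schwann cells carrying the coincidence reporter were exposed to library compounds for 24 h at 37C, then lysed and read for FLuc and, after quenching, NLuc luminescence on a CCD imager.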
OvCa metastasis: blocks SKOV3ip1 adhesion and invasion in omental model. Potency, µM (doses to about 45.8 µM), inactives show at the highest dose activity change, negative = inhibition, hits mostly inhibitors. actives 0.1% (n = 46,000). SKOV3ip1-GFP adhesion/invasion on 3D omental model, fluorescence;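 also: plate controls were DMSO wells for no effect and tomatine positive control wells for full effect; nearly all actives have a fitted effect of over 65% in size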
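Adhesion/invasion was scored as fixed GFP-labeled SKOV3ip1 cell counts (488/509 nm), normalized to DMSO and tomatine controls. Cancer cells in serum-free medium, with four compound doses (0.36-46 umol/L), sat 2 hr at RT then 16 hr at 37 C on a 48 hr fibroblast/mesothelial/ECM culture.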
p53null 32C kill: p53 null cell cytotoxicity, permissive temperature; Potency, µM (doses to about 46.1 µM), for the others: at the highest dose activity change, negative = cytotoxicity, hits mostly cytotoxic; AID 903; actives 0.62% (n = 55,000); H1299-neo p53 null cells, ATP luminescence, 24 h, 32C;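 also: 0% = DMSO only and -100% = full killing by 100 µM tamoxifen; nearly all actives have a fitted effect of over 55% in size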
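ATP-content luminescence in p53-null H1299-neo cells after 24 h compound exposure (up to 46 uM) at 32C permissive temperature; 0% and 100% killing set by DMSO and 100 uM tamoxifen; Hill-equation AC50.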
* = called active by the depositor; i = inactive; ? = inconclusive; · = no result given; [ ] = dose if it differs, or a comment. Unless noted, calls follow the shape of the dose curve; as a rule, active = well fitted curve in the direction sought with a large enough effect; inconclusive = small, poorly fitted or top-dose-only effect, or another doubt; inactive = no such curve, though single readings can be large; an effect the other way counts as inactive or inconclusive. Unless noted, % is scaled to controls: 0 for no effect and ±100 for the full control effect; potency is read from the fitted curve at half-maximal effect.

SMILES	S16 viability	p53null 39C kill	pS6 MEF inh	PMP22 txn prim	OvCa metastasis	p53null 32C kill
Cc1ccc(CSc2nc3ccncc3n2Cc2nc(-c3ccccc3C)oc2C)cc1	?	6.31µM*	-6.8%	?	44.3%	7.94µM*
Cc1ncc(-c2ccnc(Nc3ccc(S(C)(=O)=O)cc3)n2)n1C(C)C	·	·	·	·	6.8%	·
COc1ccc(-c2nc3ccccc3o2)cc1NC(=O)C(C)Oc1ccc(Cl)cc1Cl (stereo not given)	0.3%	-18.3%	-16.9%	13.5µM*	-5.7%	1.3%[9.22 µM]
CN1c2cc(Cl)ccc2-c2nc(SCC(=O)Nc3ccc(F)cc3F)ncc2S1(=O)=O	25.1µM*	?	-7.3%	?	-6.9%	-7.5%
O=C(N/N=C/c1cccs1)c1ccc(NC(=O)c2ccccc2Cl)cc1	·	35.8%	·	·	·	·
CCN1C(=O)C(O)(c2c[nH]c3ccccc23)c2cc(Br)ccc21 (stereo not given)	-5.5%	-26.9%	7.5%	?	2.1%	22.3%
CC(C)Oc1cccc(C2CC(=O)Nc3cc4c(cc32)OCO4)c1 (stereo not given)	?	?	6.56µM*	4.28µM*	-1.6%	22.0%
O=C(C1CC1)N1CCc2cc(Br)cc(S(=O)(=O)Nc3ccc(C(F)(F)F)cc3)c21	8.0%	15.8µM*	?	?	i	?
CCOC(=O)c1ccc(N2C(=O)c3n[nH]c(C)c3C2c2cccc(Br)c2)cc1 (stereo not given)	?	?	16.5µM*	?	-4.8%	17.5%
Cc1ccccc1CNC(=O)CCCn1c(=O)c2cccn2c2ccccc21	-11.1%	12.2%	-1.6%	15.6µM*	i	-4.0%
OC[C@H](Cc1ccccc1)Nc1nc(Oc2ccc3c(c2)CCC3)nc2c1ncn2Cc1ccc(-c2ccccc2)cc1	·	·	·	·	21.5%	·
N#Cc1ccc(COC[C@H]2O[C@@H](n3c(NCc4ccc(Cl)c(Cl)c4)nc4c(N)ncnc43)[C@@H](O)[C@@H]2O)cc1	·	·	·	·	-19.8%	·
O=C(Oc1ccccc1Cl)c1cc(-c2ccc3c(c2)OCCO3)on1	-2.9%	?	-0.1%	?	0.4%	20µM*
O=C(Nc1cccc(Br)c1)c1cc(-c2ccc3c(c2)OCCO3)on1	5.3%	?	-3.3%	-10.8%	-7.2%	?
O=C(Nc1nc2ccc(F)cc2s1)c1nc(S(=O)(=O)Cc2ccccc2)ncc1Cl	6.31µM*	?	-8.5%	6.23µM*	?	10.6%
Cc1c(Cl)cccc1Nc1sc(C(=O)c2ccccc2)c(N)c1S(=O)(=O)c1ccccc1	-4.5%	-0.4%	-0.2%	-18.8%	i	10.5%
O=C(CCCn1ccc2cc(S(=O)(=O)N3CCCC3)ccc21)NCc1ccc(Cl)cc1	?	?	7.36µM*	?	-23.5%	-6.7%
CN(C)CC(=O)N1CCC(c2ccc(NC(=O)c3ncc(C#N)[nH]3)c(C3=CCCCC3)c2)CC1	·	·	·	·	7.5%	·
COc1ccc(Nc2c3c(nc4nncn24)CCC3)cc1Cl	-17.5%	-13.2%	-12.8%	?	-12.7%	11.9%
Cc1cccc(N=C/C(C(=O)C(F)(F)F)=C(\O)c2ccco2)c1	·	·	·	·	·	5.5%
Cc1ccc(-n2[nH]c(C)c(N=Nc3cccc(-c4cccc(C(=O)O)c4)c3O)c2=O)cc1C	·	·	·	·	-7.5%	·
COc1ccc(CC2=NN3C([C@@H](CCc4ccccc4)[C@@H](C)O)=NC(C)C3C(=O)N2)cc1OC (stereo not given in full)	·	·	·	·	-8.9%	·
Cc1ccc(CNS(=O)(=O)c2ccc(-c3cnc(C4CC4)o3)cc2)cc1	-24.8%	8.3%	1.5%	?	i	1.5%
COc1ccc(NC(=O)Cn2c(=O)n(Cc3ccc(C(=O)NCc4ccccc4Cl)cc3)c(=O)c3ccccc32)cc1OC	-11.6%	-18.8%	-4.1%	-43.2%	i	4.4%
Cc1cc(Nc2cccc(Cl)c2)nc2ccc(NC(=O)c3cccnc3)cc12	?	25.1µM*	-3.2%	?	i	?
SMILES	S16 viability	p53null 39C kill	pS6 MEF inh	PMP22 txn prim	OvCa metastasis	p53null 32C kill
CN1CC(=O)NC1=NC(=O)Nc1cccc(Cl)c1	·	·	·	·	1.8%	·
Cc1cncn1CCc1nc2c3ccccc3nc(SCC(=O)Nc3ccc(F)cc3)n2n1	5.0%	-2.1%	0.2%	-19.9%	0.6%	-1.7%
CCCCNC(=O)c1ccc2c(c1)N=C(CC)c1ccccc1S2	?	?	?	12.4µM*	5.8%	-2.6%
CCc1cc2c(cc1N1CCC(N3CCOCC3)CC1)C(C)(C)c1[nH]c3cc(C#N)ccc3c1C2=O	·	·	·	·	-3.4%	·
CCOc1ccccc1N=Nc1c(C)[nH]n(-c2nc(-c3ccccc3)cs2)c1=O	·	·	·	·	-4.1%	·
CC(=O)N1c2ccc(S(=O)(=O)NCC3CCC(C(=O)Nc4ccc(F)cc4)CC3)cc2CC1C (stereo not given)	14.1µM*	14.6%	-8.0%	?	-2.6%	16.4%
CCN1C(C(=O)c2ccccc2)=C(OC(=O)c2ccccc2OC)c2ccccc2S1(=O)=O	-30.3%	12.6µM*	3.3%	?	?	?
CCOC(=O)c1ccc(Nc2nc(C(=O)OCC)nc3ccccc23)cc1	22.6%	-6.2%	-16.1%	?	-0.9%	-6.2%
Cc1ccc2nc(-c3ccccc3F)c(Nc3ccc(Cl)cc3)n2c1	17.8%	20µM*	-5.0%	-36.8%	i	36.3%
O=C(NOCC1CC1)c1ccc(F)c(F)c1Nc1ccc(I)cc1Cl	·	·	·	·	23.3%	·
CCn1cnc2cc(NC(=O)c3ccco3)ccc21	·	12.6µM*	·	·	·	10µM*
COc1ccc2cc(-c3nc(-c4ccc(S(C)=O)cc4)[nH]c3-c3ccncc3)ccc2c1 (stereo not given)	·	·	·	·	0.9%	·
COc1cc2nc(Nc3ccc(C)c(C)c3)nc(N)c2cc1OC	?	31.6µM*	?	?	?	?
COc1ccc(/C=C\c2onc(C)c2S(=O)(=O)N2CCC(C(=O)Nc3ccc(Cl)cc3)CC2)cc1	13.3%	10µM*	-10.5%	-6.5%	4.4%	-5.4%
CC(C)NC(=O)c1cc2c(s1)CCCC2	·	10µM*	·	·	·	?
O=C(/C(C=Nc1ccc(F)cc1)=C(/O)c1ccco1)C(F)(F)F	·	?	·	·	·	7.94µM*
CC(=O)N1CCCc2cc(S(=O)(=O)N(CCN(C)C)Cc3ccccc3)ccc21	6.9%	10µM*	-8.0%	-28.2%	-1.9%	-10.0%
CCCNC(=O)[C@H]1O[C@H]1C(=O)N[C@H](C(=O)N1CCC[C@@H]1C(=O)OC)C(C)CC (stereo not given in full)	·	·	·	·	-12.0%	·
N#Cc1nc(-c2ccc(COc3ccccc3)o2)oc1NCc1ccccc1	1.9%	?	-14.4%	-5.2%	5.4%	-7.3%
O=C(Nc1ccc2nn(-c3ccccc3)nc2c1)c1ccco1	·	-29.2%	·	·	·	-24.7%

Assay outcomes from PubChem BioAssay.
